In PubChem BioAssay (EPA / NIEHS):
Activity calls are given as the source filed them. How the source made its calls: active means hit-call score of the fitted dose curve at least 0.9, where 1 is the maximum; inactive means score below 0.9.

Columns and labels:
Conditions in all cases: mRNA level, 48 h; actives raise or lower the signal
[1] = read-out: growth arrest and DNA damage 45 (GADD45B), GADD45B (gene 4616); assay: LTEA_HepaRG_GADD45B: Life Technologies and Expression Analysis (LTEA) Assay for growth arrest and DNA damage 45 (GADD45B) using HepaRG (AID 2283461)
Procedure, shortened: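 Transcript level quantified by Fluidigm TaqMan qRT-PCR with three housekeeping genes for normalization, analyzed for up- or down-regulation against 0.5% DMSO. HepaRG cultures dosed 48 h at eight half-log concentrations up to 100 uM, duplicates.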

[2] = read-out: ABC Transporter (ABCC3), ABCC3 (gene 8714); assay: LTEA_HepaRG_ABCC3: Life Technologies and Expression Analysis (LTEA) Assay for ABC Transporter (ABCC3) using HepaRG (AID 2283462)
Procedure, shortened: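 Transcript level by TaqMan qRT-PCR, normalised to three housekeeping genes, fitted in both directions relative to vehicle. Chemicals tested in duplicate at eight half-log concentrations up to 100 uM for 48 h on HepaRG cells (0.5% DMSO).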

[3] = read-out: ABC Transporter (ABCC2), ABCC2 (gene 1244); assay: LTEA_HepaRG_ABCC2: Life Technologies and Expression Analysis (LTEA) Assay for ABC Transporter (ABCC2) using HepaRG (AID 2283464)
Procedure, shortened: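 Endpoint is ABCC2 transcript level from qRT-PCR, normalized to three housekeeping genes and fitted bidirectionally relative to DMSO. Human HepaRG cells received test chemical for 48 h at up to 100 uM (8 points, half-log steps, 0.5% DMSO), duplicate wells.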

[4] = read-out: Broad substrate specificity ATP-binding cassette transporter ABCG2 (Homo sapiens) (UniProt Q9UNQ0); assay: LTEA_HepaRG_ABCG2: Life Technologies and Expression Analysis (LTEA) Assay for ABC Transporter (ABCG2) using HepaRG (AID 2283465)
Procedure, shortened: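 Read-out is ABCG2 mRNA induction or loss quantified by qRT-PCR after 48 h chemical treatment of human HepaRG cells, normalized to three housekeeping genes. Concentrations reached 100 uM top in half-log steps; fitting was bidirectional against 0.5% DMSO.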

[5] = read-out: ATP-citrate lyase (ACLY), ACLY (gene 47); assay: LTEA_HepaRG_ACLY: Life Technologies and Expression Analysis (LTEA) Assay for ATP-citrate lyase (ACLY) using HepaRG (AID 2283466)
Procedure, shortened: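 HepaRG, 48 h exposure, 8-pt half-log dilutions (top 100 uM), 0.5% DMSO. Readout: ACLY mRNA, TaqMan qRT-PCR, housekeeping-normalized (ACTB/GAPDH/POLR2A). Bidirectional curve fit vs DMSO.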

[6] = read-out: Peroxisomal acyl-coenzyme A oxidase 1 (ACOX1) gene, ACOX1 (gene 51); assay: LTEA_HepaRG_ACOX1: Life Technologies and Expression Analysis (LTEA) Assay for Peroxisomal acyl-coenzyme A oxidase 1 (ACOX1) gene using HepaRG (AID 2283467)
Procedure, shortened: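 Measured by qRT-PCR against three housekeeping genes: ACOX1 transcript change in human HepaRG cells after 48 h dosing. Concentrations ran up to 100 uM in half-log steps. Curves were fitted bidirectionally relative to 0.5% DMSO.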

[7] = read-out: Alkaline Phosphatase, Placental (ALPP) gene, ALPP (gene 250); assay: LTEA_HepaRG_ALPP: Life Technologies and Expression Analysis (LTEA) Assay for Alkaline Phosphatase, Placental (ALPP) gene using HepaRG (AID 2283468);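 on AC50: differentiated human HepaRG liver cells in serum-free induction medium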
Procedure, shortened: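 ALPP transcript level, measured by qRT-PCR and normalized to three housekeeping genes (ACTB, GAPDH, POLR2A), after 48 h dosing of differentiated HepaRG in serum-free induction medium. Top concentration 100 uM with half-log dilutions (8 points, 0.5% DMSO, duplicates); bidirectional fitting relative to DMSO.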

[8] = read-out: Bcl-2 (BAD) gene, BAD (gene 572); assay: LTEA_HepaRG_BAD: Life Technologies and Expression Analysis (LTEA) Assay for Bcl-2 (BAD) gene using HepaRG (AID 2283469)
Procedure, shortened: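 BAD transcript change, measured by qRT-PCR against three housekeeping genes and fitted in both directions relative to 0.5% DMSO, after 48 h chemical treatment of human HepaRG liver cells at concentrations up to 100 uM.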

[9] = read-out: Bcl-2 (BAX) gene, BAX (gene 581); assay: LTEA_HepaRG_BAX: Life Technologies and Expression Analysis (LTEA) Assay for Bcl-2 (BAX) gene using HepaRG (AID 2283470)
Procedure, shortened: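 Concentration-response endpoint fitted in both directions relative to 0.5% DMSO vehicle. Human HepaRG cultures receive test chemicals for 48 h at up to 100 uM; BAX mRNA is quantified by qRT-PCR against housekeeping genes.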

[10] = read-out: ABC Transporter (ABCB11), ABCB11 (gene 8647); assay: LTEA_HepaRG_ABCB11: Life Technologies and Expression Analysis (LTEA) Assay for ABC Transporter (ABCB11) using HepaRG (AID 2283463)
Procedure, shortened: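 ABCB11 transcript levels are read by Fluidigm TaqMan qRT-PCR after 48 h chemical treatment of human HepaRG cells. Concentrations span 100 uM downward in half-log steps with 0.5% DMSO; gain or loss is fitted against DMSO controls.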

Chain of Broad substrate specificity ATP-binding cassette transporter ABCG2 (Homo sapiens) (Q9UNQ0 whole entry, looked up): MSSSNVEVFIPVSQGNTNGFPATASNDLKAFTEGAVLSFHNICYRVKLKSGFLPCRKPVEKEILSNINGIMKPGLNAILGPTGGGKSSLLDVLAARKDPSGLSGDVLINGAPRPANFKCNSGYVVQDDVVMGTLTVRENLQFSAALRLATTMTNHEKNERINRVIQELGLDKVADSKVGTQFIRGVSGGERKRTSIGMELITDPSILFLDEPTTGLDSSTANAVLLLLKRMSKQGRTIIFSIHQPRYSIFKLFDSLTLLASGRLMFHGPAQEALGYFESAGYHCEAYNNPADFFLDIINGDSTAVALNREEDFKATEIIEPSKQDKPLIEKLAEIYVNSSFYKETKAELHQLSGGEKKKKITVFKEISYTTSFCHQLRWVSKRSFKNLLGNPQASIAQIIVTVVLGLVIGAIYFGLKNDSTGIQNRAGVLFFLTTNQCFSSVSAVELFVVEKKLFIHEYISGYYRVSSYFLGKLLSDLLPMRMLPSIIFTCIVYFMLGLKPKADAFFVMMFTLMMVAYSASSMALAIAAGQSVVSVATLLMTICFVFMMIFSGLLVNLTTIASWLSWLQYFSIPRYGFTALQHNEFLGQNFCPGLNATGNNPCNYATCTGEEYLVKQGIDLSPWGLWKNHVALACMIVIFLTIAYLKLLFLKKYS

| SMILES | outcome [1] | outcome [2] | outcome [3] | outcome [4] | outcome [5] | outcome [6] | outcome [7] | outcome [8] | outcome [9] | outcome [10] | AC50 [3] | AC50 [4] | AC50 [7] | AC50 [1] | AC50 [2] | AC50 [5] | AC50 [8] |
| --- | --- | --- | --- | --- | --- | --- | --- | --- | --- | --- | --- | --- | --- | --- | --- | --- | --- |
| CCC(C)(C)c1ccc(O)cc1 | inactive | inactive | inactive | inactive | inactive | inactive | inactive | inactive | inactive | – | – | – | – | – | – | – | – |
| CCOP(=S)(OCC)SCSCC | inactive | inactive | inactive | inactive | inactive | inactive | inactive | inactive | inactive | – | – | – | – | – | – | – | – |
| CC(Cl)(Cl)C(=O)O | inactive | inactive | inactive | inactive | inactive | inactive | inactive | inactive | inactive | – | – | – | – | – | – | – | – |
| Cc1ccc(N)cc1N | inactive | inactive | inactive | inactive | inactive | inactive | inactive | inactive | inactive | – | – | – | – | – | – | – | – |
| O=[N+]([O-])c1ccc(Cl)c(Cl)c1 | inactive | inactive | inactive | inactive | inactive | inactive | inactive | inactive | inactive | – | – | – | – | – | – | – | – |
| Nc1cc2c3c(c1)C(c1ccccc1)=N[C@@H](NC(=O)c1cccnc1)C(=O)N3CC2 | inactive | inactive | inactive | inactive | inactive | inactive | inactive | inactive | inactive | – | – | – | – | – | – | – | – |
| CN(C)C(=O)Cl | inactive | inactive | inactive | inactive | inactive | inactive | inactive | inactive | inactive | – | – | – | – | – | – | – | – |
| CCN(CC)c1ccccc1 | inactive | inactive | inactive | inactive | inactive | inactive | inactive | inactive | inactive | inactive | – | – | – | – | – | – | – |
| CC(C)(C)OOC(C)(C)C | inactive | inactive | inactive | inactive | inactive | inactive | inactive | inactive | inactive | – | – | – | – | – | – | – | – |
| CCOc1ccc(C(C)(C)COCc2cccc(Oc3ccccc3)c2)cc1 | inactive | inactive | – | – | inactive | inactive | inactive | inactive | inactive | – | 24.6 µM (active) | 2.64 µM (active) | – | – | – | – | – |
| O=[N+]([O-])c1ccccc1 | inactive | inactive | inactive | inactive | inactive | inactive | inactive | inactive | inactive | – | – | – | – | – | – | – | – |
| CCC1(c2ccccc2)C(=O)N=C(O)NC1=O (stereo not given) | inactive | inactive | inactive | inactive | inactive | inactive | inactive | inactive | inactive | – | – | – | – | – | – | – | – |
| Nc1ccc2ccccc2c1 | inactive | inactive | inactive | inactive | inactive | inactive | inactive | inactive | inactive | – | – | – | – | – | – | – | – |
| CC(C)(C)c1ccc(O)cc1 | inactive | inactive | inactive | inactive | inactive | inactive | inactive | inactive | inactive | – | – | – | – | – | – | – | – |
| CCOP(=S)(Oc1ccc([N+](=O)[O-])cc1)c1ccccc1 (stereo not given) | inactive | inactive | – | – | inactive | inactive | – | inactive | inactive | – | 24 µM (active) | 12.7 µM (active) | 50 µM (active) | – | – | – | – |
| COCCOCCO | inactive | inactive | inactive | inactive | inactive | inactive | inactive | inactive | inactive | – | – | – | – | – | – | – | – |
| O=P1(N(CCCl)CCCl)NCCCO1 (stereo not given) | inactive | inactive | inactive | inactive | inactive | inactive | inactive | inactive | inactive | – | – | – | – | – | – | – | – |
| c1ccc2c(c1)Nc1ccccc1S2 | – | inactive | inactive | inactive | inactive | inactive | inactive | inactive | inactive | – | – | – | – | 85.3 µM (active) | – | – | – |
| CCCCN(CCCC)SN(C)C(=O)Oc1cccc2c1OC(C)(C)C2 | inactive | inactive | inactive | inactive | inactive | inactive | inactive | inactive | inactive | – | – | – | – | – | – | – | – |
| [N-]=[N+]=[N-] | inactive | – | inactive | – | – | inactive | inactive | inactive | inactive | – | – | 34.4 µM (active) | – | – | 69.3 µM (active) | 73.4 µM (active) | – |
| c1nc[nH]n1 | inactive | inactive | inactive | inactive | inactive | inactive | – | – | inactive | – | – | – | 0.109 µM (active) | – | – | – | 105 nM (active) |
